High-throughput results: PubChem, National Center for Advancing Translational Sciences (NCATS)
A selection: hits, their analogues and other compounds. The true share with any hit is near 10%.
HEK cytotox = Cytotoxic Profiling in HEK 293 Cell Line of Diverse Libraries Using Quantitative High-Throughput Screening; HEK 293 viability, ATP luminescence (CellTiter-Glo), 48-72 h; Potency, µM (titrated, usually from 115 µM), most hits filed as inhibitors; hit rate 6.6% among 94,000; also: nearly all actives have a fitted effect of over 60% in size
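HEK 293 seeded at 250 cells/well receive compound via pintool. After 48 or 72 hr at 37 degree Celsius, 5% CO2 and 95% humidity, CellTiter-Glo is dispensed and luminescence read following 10 min at room temperature.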
NPR1 antag = Natriuretic polypeptide receptor (hNpr1) antagonism - Primary qHTS; Atrial natriuretic peptide receptor 1 (Homo sapiens), P16066; HEK293 hNpr1 GloSensor cGMP, ANP-stimulated luminescence; hit rate 1.6% among 76,000; Potency, µM (titrated, usually from 46.3 µM), usual class: inhibitors; calls by dose curve; also: nearly all actives have a fitted effect of over 60% in size
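Compound pre-incubated 30 min at room temperature on GloSensor-loaded HEK293 cells stably carrying hNpr1 and the pGS-40F cGMP biosensor. Stimulation uses hNppA at 0.1 nM final; luminescence is taken at baseline and 20 min post-agonist.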
GPT2 inhibitor = Primary qHTS assay for inhibitors of Glutamate pyruvate transaminase 2 (GPT2); Alanine aminotransferase 2 (Homo sapiens), Q8TD30; Recombinant GPT2, coupled pyruvate oxidase/HRP Amplex Red fluorescence; Potency, µM (doses to about 57.7 µM), most hits filed as inhibitors; hit rate 0.25% among 100,000; AID 1671188, 2021; also: nearly all actives have a fitted effect of over 60% in size
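Fluorescence read-out: pyruvate from GPT2 turnover coupled to pyruvate oxidase, HRP and Amplex Red (0.2mM ThPP, 0.2U/mL PO and HRP, 50uM Amplex final). Substrates 250uM a-KG, 2mM L-alanine; enzyme 10ng/uL; 30 min RT.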
FLuc inh = Firefly luciferase inhibition profiling of diverse chemical library using quantitative high-throughput screening; Luciferin 4-monooxygenase (Photinus pyralis), P08659; purified P. pyralis luciferase, luminescence, biochemical; Potency, µM (top dose mostly 115 µM), hits mostly inhibitors; hit rate 2.5% among 76,000; AID 1347043, 2019; also: nearly all actives have a fitted effect of over 65% in size
Target sequence (P08659 whole entry, looked up): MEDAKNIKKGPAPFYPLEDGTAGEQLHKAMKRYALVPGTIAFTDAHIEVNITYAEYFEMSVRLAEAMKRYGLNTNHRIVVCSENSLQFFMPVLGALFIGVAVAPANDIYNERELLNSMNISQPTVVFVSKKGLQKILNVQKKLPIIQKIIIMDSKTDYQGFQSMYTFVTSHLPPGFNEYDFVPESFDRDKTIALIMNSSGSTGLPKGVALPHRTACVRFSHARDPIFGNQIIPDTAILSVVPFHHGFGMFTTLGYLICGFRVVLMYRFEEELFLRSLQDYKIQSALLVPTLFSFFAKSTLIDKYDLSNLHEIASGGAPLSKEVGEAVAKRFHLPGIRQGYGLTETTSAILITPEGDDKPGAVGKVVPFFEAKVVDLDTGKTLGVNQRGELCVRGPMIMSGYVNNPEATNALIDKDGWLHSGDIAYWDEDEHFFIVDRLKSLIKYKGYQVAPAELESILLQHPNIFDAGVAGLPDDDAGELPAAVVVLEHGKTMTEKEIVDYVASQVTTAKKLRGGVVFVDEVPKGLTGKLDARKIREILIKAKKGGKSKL
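Biochemical qHTS: compound (6-point titration) added to 10uM D-luciferin plus 10uM ATP in Tris acetate pH 7.5 buffer with Mg, Tween-20 and BSA, then purified enzyme at 10nM; light output imaged.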
3T3 cytotox = Cytotoxic Profiling in NIH 3T3 Cell Line of Diverse Libraries Using Quantitative High-Throughput Screening; NIH 3T3 viability, CellTiter-Glo ATP luminescence, 48-72 h; Potency, µM (titrated, usually from 96.7 µM), usual class: inhibitors; hit rate 4.3% among 94,000; also: nearly all actives have a fitted effect of over 55% in size
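NIH 3T3 cells at 400 cells/well received 23 nL of compound by pintool and were incubated 48 or 72 h at 37 °C. Viability was read as ATP-coupled CellTiter-Glo luminescence.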
Numbers stand for hits; . = inactive; ? = inconclusive; / = not tested or not shown. Unless noted, calls follow the shape of the dose curve; as a rule, active = well fitted curve in the direction sought with a large enough effect; inconclusive = small, poorly fitted or top-dose-only effect, or another doubt; inactive = no such curve, though single readings can be large; an effect the other way counts as inactive or inconclusive.

SMILES	HEK cytotox	NPR1 antag	GPT2 inhibitor	FLuc inh	3T3 cytotox
COc1cccc(NC(=O)O[C@@H]2CC[C@]3(C)C(CC[C@@H](O)[C@H]3CC(=O)N3CCC[C@H]3CO)[C@]2(C)CO)c1 (stereo not given in full)	.	.	?	.	.
CSc1ccc(-c2cccc(C(=O)NCCN[S+](=O)([O-])c3ccc(C)cc3)c2)cc1	39.8µM	/	.	/	?
CSc1ccc(-c2cccc(C(=O)NCCNC(=O)N(C)C)c2)cc1	25.1µM	/	.	/	?
COc1ccccc1N1CCN(C(=O)c2ccc3c(c2)C(O)CCCCCN3C)CC1 (stereo not given)	45µM	.	.	.	?
O=[S+]([O-])(NC1CCN(Cc2cccc(-c3cccs3)c2)CC1)c1cccc(C(F)(F)F)c1	?	/	.	/	8.9µM
COc1ccc(-c2cc(N3CCCC(NC(=O)c4ccc(OC)c(F)c4)C3)n[nH]2)cc1 (stereo not given)	40µM	.	?	?	?
Cc1cccc(CNC(=O)c2nnn3cc(C)[nH]c(=O)c23)c1	.	.	.	.	.
Cn1c2c(c3ccccc31)CN(C(=O)Nc1cccc(Br)c1)CC2	?	.	.	?	32µM
Cc1ccc(OCC(=O)N2CCC(CCOc3ccc(F)cc3)C2)cc1 (stereo not given)	?	.	.	.	?
CCN1C(=O)Cc2ccccc2C1C(=O)NCc1ccc(Cl)cc1 (stereo not given)	.	.	?	.	.
O=C(NCc1ccccc1Cl)C1CCN(Cc2ccccc2-c2ccccc2F)CC1	?	/	/	/	45µM
COc1ccc(-c2[nH]nc3ncc(C(=O)Nc4ccn(C)n4)nc23)c(C)c1	89µM	.	.	.	?
O=C(CCc1ccccc1)N1C[C@@H](CO)[C@@H]2Oc3ccc(Cl)cc3[C@@H]21	79.4µM	/	/	/	?
Cc1ccc(-c2ccccc2CN2CCC(C(=O)NCC(F)(F)F)CC2)cc1Cl	50µM	/	.	/	?
COc1ccc(-c2cc(N3CCN(C(=O)c4ccc(OC)c(F)c4)CC3)n[nH]2)cc1	?	.	.	.	?
COc1cccc(CCC(=O)NCCn2ccn3nc(-c4cccc(OC)c4)cc3c2=O)c1	?	.	.	8.9µM	?
Cc1noc2c(NC3CCOCC3)cc(-c3cccc(C(F)(F)F)c3)nc12	?	.	.	.	?
C[C@@H]1C(=O)O[C@H]2[C@H]1CC[C@@]1(C)Cc3sc(Nc4ccc(C(=O)O)cc4)nc3[C@@H](C)[C@H]21	.	13µM	?	1µM	.
CNC(=O)[C@@H]1CN(C(=O)C2CC=CCC2)C[C@H]1c1nc(COC)no1 (stereo not given in full)	?	.	?	.	?
COc1cccc(CNC(=O)CNC(=O)c2ccc(-c3cccc(C(F)(F)F)c3)cc2)c1	.	/	.	/	.
FC(F)(F)C1CN(c2ccc3cc(Cl)ccc3n2)CCO1 (stereo not given)	?	.	.	25.1µM	?
COc1ccc(C(=O)Nc2nc3c(s2)C[C@@H]2[C@](C)(CO)[C@H](O)CC[C@@]2(C)[C@@H]3CC(=O)N(C)Cc2ccccc2)cc1	?	.	.	.	?
O=C(Nc1cccc(Br)c1)c1cnc(-c2ccccc2)nc1-c1ccncc1	40µM	?	.	.	?
COc1cccc(-c2ccc(CN3CCCC3C(=O)NCC3CC3)cc2)c1 (stereo not given)	44.7µM	/	.	/	?
Cc1ccc(Nc2ccnc(N3CCCC(C(=O)NCc4cccs4)C3)n2)cc1 (stereo not given)	10µM	/	.	/	18µM
SMILES	HEK cytotox	NPR1 antag	GPT2 inhibitor	FLuc inh	3T3 cytotox
N#Cc1cccc(CN2CCc3c(n(Cc4cccnc4)n(CCc4ccccc4)c3=O)C2)c1	?	.	.	.	?
COc1ccc(F)cc1-c1cccc(C(=O)NCCNC(=O)c2cccc(Cl)c2)c1	20µM	/	.	/	?
Cc1nn(Cc2ccccc2)c(C)c1[C@@H]1C=C[C@@H](NC(=O)c2cccs2)C1	?	.	.	.	?
OC[C@@H]1CNC[C@H]1C1CCN(Cc2ccc(Cl)c(F)c2)CC1	40µM	.	.	.	?
O=S(=O)(N[C@H]1CO[C@H]2[C@@H]1OC[C@@H]2n1cc(-c2ccccn2)nn1)c1cccc2cccnc12	?	?	.	.	?
O=C(c1ccncc1)N1CC(Oc2ccc(-c3noc(-c4ccccc4)n3)cc2)C1	?	.	.	?	.
C=C1CC[C@@H]2[C@](C)(CO[C@@H]3O[C@H](CO)[C@@H](O)[C@H](O)[C@H]3O)[C@H](O)CC[C@@]2(C)[C@@H]1C/C=C1/C(=O)OC[C@H]1O	/	/	.	/	/
O=C(CC1CCCCC1)N1CCCC(c2noc(COc3ccccc3)n2)C1 (stereo not given)	?	?	.	.	40µM
O=C(Nc1cccc(C(F)(F)F)c1)c1nc2c(o1)CCN(Cc1cnc[nH]1)CC2	?	.	.	40µM	?
COC[C@@H]1CN(Cc2cnn(C(C)C)c2)C[C@H]1C(=O)NC1CC1	.	.	.	.	.
Cc1ccccc1-c1cnc2[nH]cc(CC(=O)Nc3ccccc3)c2c1	?	?	.	.	40µM
Cc1ccc(-c2cccc(CN3CCCC3C(=O)NCC(C)C)c2)cc1Cl (stereo not given)	40µM	/	/	/	35µM
O=C1NC(=NC2CCCCC2)C2(CCCN(Cc3ccsc3)C2)N1c1cc(F)cc(F)c1 (stereo not given)	?	/	.	/	?
COc1ccc(NC(=O)N2Cc3[nH]cnc3C[C@H]2c2nc(-c3ccc4ccccc4c3)no2)cc1	?	.	.	.	?
COc1ccccc1-c1ccc(C(=O)N2CCC(NC(=O)c3ccccc3)CC2)cc1	?	/	.	/	?
Cc1nn(C(=O)CCC(=O)N2CCC(CCOc3ccccc3F)C2)c2ccccc12 (stereo not given)	.	.	.	.	.
Clc1ccc(COCCn2ccnc2-c2cc3n(n2)CCNC3)cc1	.	.	.	.	.
COc1ccc(F)cc1-c1cccc(C(=O)NCCNC(=O)Cc2cccc(Cl)c2)c1	?	/	.	/	40µM
Cn1ncc2c(C(=O)NCc3ccc(F)cc3)cc(-c3ccccc3F)nc21	.	/	/	/	?
C[C@@H]1C(=O)O[C@H]2[C@H]1CC[C@@]1(C)Cc3sc(NC(=O)CC(C)(C)C)nc3[C@@H](C)[C@H]21	32µM	.	.	20µM	?
